Records with an inconclusive call do not appear. A number with no mark means an inactive call. Activity calls are given as the source filed them. Unless noted, calls follow the shape of the dose curve; as a rule, active = well fitted curve in the direction sought with a large enough effect in the repeat runs; inconclusive = weak or mixed curves; inactive = no such curve, though single readings can be large; an effect the other way counts as inactive or inconclusive.

Test [1] is described as follows: qHTS assay to identify small molecule antagonists of the estrogen related receptor (ERR) signaling pathway from Tox21 library - cell viability counter screen (AID 1224834). Also: nearly all actives have a fitted effect of over 30% in size. Also: potency is read from the fitted curve at half-maximal effect. In outline:
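Cytotoxicity of test substances is gauged in the same ERR cells used for the antagonist screen, after 17.5 h of compound treatment at 37 C, by CellTiter-Fluor fluorescence measured after 30 min.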
(In general: In qHTS, concentration-response curves come from the screen itself.)

Test [2] can be described thus: qHTS assay to identify small molecule agonists of the constitutive androstane receptor (CAR) signaling pathway - cell viability counter screen (AID 1224836). Also: nearly all actives have a fitted effect of over 45% in size. Also: potency is read from the fitted curve at half-maximal effect. As to viability change, negative = cytotoxic: series mostly up to about 92 µM. The method in brief:
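Cells were seeded and incubated 4 hrs. Compounds were added across 15 concentrations together with PK11195 at 0.75 uM final. Plates were incubated 23 hrs at 37 C. CellTiter-Fluor was added and fluorescence measured.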

A short description of test [3]: qHTS assay to identify small molecule antagonists of the constitutive androstane receptor (CAR) signaling pathway - cell viability counter screen (AID 1224837). Also: nearly all actives have a fitted effect of over 45% in size. Also: potency is read from the fitted curve at half-maximal effect. As to activity change, negative = cytotoxicity: series mostly up to about 92 µM. In outline:
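Multiplexed cytotoxicity read-out for the CAR antagonist screen: double-stable HepG2-CYP2B6-hCAR cells co-treated with 50 nM CITCO (final) and compound over 15 concentrations, incubated 23 hr, then assessed by CellTiter-Fluor fluorescence.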

For test [4], the target named is Nuclear receptor subfamily 1 group I member 3 (Homo sapiens) (UniProt Q14994). The test is described as follows: qHTS assay to identify small molecule antagonists of the constitutive androstane receptor (CAR) signaling pathway (AID 1224838). Also: nearly all actives have a fitted effect of over 40% in size. Also: potency is read from the fitted curve at half-maximal effect. In outline: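 Compounds were titrated across 15 concentrations onto HepG2 cells double-stably expressing hCAR and a CYP2B6-2.2kb reporter, together with 50 nM CITCO (final). After 24 h at 37 C, luciferase activity was measured by luminescence.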
Chain of Nuclear receptor subfamily 1 group I member 3 (Homo sapiens) (Q14994 whole entry, looked up): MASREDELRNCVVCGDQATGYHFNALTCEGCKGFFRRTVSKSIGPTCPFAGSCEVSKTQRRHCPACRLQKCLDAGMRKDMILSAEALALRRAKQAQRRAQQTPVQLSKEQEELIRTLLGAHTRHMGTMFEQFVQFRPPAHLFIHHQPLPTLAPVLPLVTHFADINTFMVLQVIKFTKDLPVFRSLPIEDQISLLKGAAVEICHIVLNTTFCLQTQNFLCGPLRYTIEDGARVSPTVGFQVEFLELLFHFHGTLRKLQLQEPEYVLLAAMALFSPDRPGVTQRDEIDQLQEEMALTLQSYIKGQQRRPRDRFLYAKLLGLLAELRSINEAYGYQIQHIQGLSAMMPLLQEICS

Test [5] shares this target. Briefly: qHTS assay to identify small molecule agonists of the constitutive androstane receptor (CAR) signaling pathway (AID 1224839). Also: nearly all actives have a fitted effect of over 15% in size. Also: potency is read from the fitted curve at half-maximal effect. As to activation: series mostly up to about 92 µM. The method in brief:
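Cells were plated and incubated 4 hrs, then dosed with compounds at 15 concentrations. PK11195 was added to 0.75 uM final. After 24 hrs at 37 C, luciferase luminescence was measured.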

A short description of test [6]: qHTS assay to identify small molecule antagonists of the estrogen related receptor signaling pathway with the pleiotropic PPARgamma coactivator (PGC) from Tox21 10K library - cell viability counter screen (AID 1224840; active = well fitted cell-killing curve with a large enough effect in the repeat runs, not every such curve was filed as active; also: nearly all actives have a fitted effect of over 40% in size). In outline:
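Step one, plate 2,000 PGC/ERR cells per well; step two, incubate 6 h at 37 C/5% CO2; step three, pin-transfer compounds; step four, incubate 17.5 h; step five, add CellTiter-Fluor and read fluorescence after 30 min.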

Test [7] is described as follows: qHTS assay to identify small molecule antagonists of the estrogen related receptor signaling pathway with the pleiotropic PPARgamma coactivator (PGC) from Tox21 10K library (AID 1224841; call rule not given here; also: actives are mostly falling curves and most rising ones were filed inactive; nearly all actives have a fitted effect of over 50% in size; also: potency is read from the fitted curve at half-maximal effect; as to activity, negative = inhibition: series mostly up to about 92 µM). The method in brief: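 Antagonism in this quantitative HTS is taken from loss of luciferase signal in PGC/ERR cells. Cells (2,000/well) are treated with compounds in DMSO after a 6 h settling period and read by One-Glo luminescence after 18 h.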

The nature of test [8]: qHTS assay to identify small molecule agonists of the estrogen related receptor signaling pathway with the pleiotropic PPARgamma coactivator (PGC) from Tox21 10K library (AID 1224842). Also: nearly all actives have a fitted effect of over 15% in size. Also: potency is read from the fitted curve at half-maximal effect. In outline:
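PGC/ERR reporter cell line, 2,000 cells per well, incubated 6 h at 37 C before 23 nL compound in DMSO was added. After 18 h at 37 C, One-Glo luminescence read following 30 min at room temperature.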

Test [9] deals with Luciferin 4-monooxygenase (Photinus pyralis) (UniProt P08659). The test is described as follows: qHTS assay to identify small molecule inhibitors of firefly luciferase (AID 1224835). Also: series mostly up to about 120 µM; nearly all actives have a fitted effect of over 25% in size. In outline:
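Biochemical qHTS: compounds run as interplate titrations against purified firefly enzyme, with D-luciferin and ATP each at its KM concentration. Light output recorded by CCD imaging.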
% is scaled to controls: 0 for no effect and ±100 for the full control effect.

Chain of Luciferin 4-monooxygenase (Photinus pyralis) (P08659 whole entry, looked up): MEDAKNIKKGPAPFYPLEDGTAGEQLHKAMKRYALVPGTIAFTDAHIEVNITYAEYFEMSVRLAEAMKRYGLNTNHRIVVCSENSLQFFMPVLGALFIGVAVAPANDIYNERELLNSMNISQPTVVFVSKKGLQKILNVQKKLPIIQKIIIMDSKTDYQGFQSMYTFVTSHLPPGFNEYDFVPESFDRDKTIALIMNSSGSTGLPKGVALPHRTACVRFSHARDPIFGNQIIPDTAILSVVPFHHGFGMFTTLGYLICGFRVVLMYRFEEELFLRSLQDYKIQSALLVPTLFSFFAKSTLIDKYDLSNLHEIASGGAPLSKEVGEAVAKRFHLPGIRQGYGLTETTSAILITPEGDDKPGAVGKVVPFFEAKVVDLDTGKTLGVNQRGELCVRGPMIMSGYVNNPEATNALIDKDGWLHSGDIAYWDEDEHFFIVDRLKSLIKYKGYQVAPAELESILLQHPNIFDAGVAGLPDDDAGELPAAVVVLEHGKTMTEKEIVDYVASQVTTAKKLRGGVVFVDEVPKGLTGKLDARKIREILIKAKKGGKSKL

For the compound `CNC(=O)N(c1ccccc1)c1ccccc1`, the Potency entry in test [1], in [2], in test [3], in [4], in [5] and in test [6] was “inactive” each time. Besides, the Potency entry in test [7] and in test [8] was “inactive” in each case.
Turning to `Cc1ccc(S)cc1`, the Potency entry in test [1], in test [2], in test [3], in [4], in [5] and in test [6] was “inactive” in each case.
Take `O=C(O)c1snc(Cl)c1Cl`: the Potency entry in [1], in test [2], in test [3], in test [4], in test [5] and in test [6] was “inactive” throughout.
For the compound `CCOC(=O)c1ccccc1OC`, the Potency result in test [1], in test [2], in [3], in test [4], in test [5] and in test [6] was “inactive” throughout. For the same compound, the Potency result in test [7] and in test [8] was “inactive” in each case.
Turning to `COc1cc2ncnc(Nc3ccc(F)c(Cl)c3)c2cc1OCCCN1CCOCC1`, the Potency in test [1] was 21.1 µM (active). Besides, the Potency entry in [9], in test [4], in test [5] and in test [8] was “inactive” throughout.
`Nc1ccc(S(=O)(=O)O)c(N)c1`: the Potency entry in test [1], in test [2], in test [3], in test [7] and in [8] was “inactive” each time.
As for `CC(=O)N(c1onc(C)c1C)S(=O)(=O)c1ccc(N)cc1`, the Potency entry in test [1], in test [2], in test [3], in test [4], in test [5] and in [6] was “inactive” throughout.
Take `CCCC(=O)O[C@]1(C(=O)COC(=O)CC)CC[C@H]2[C@@H]3CCC4=CC(=O)CC[C@]4(C)[C@H]3[C@@H](O)C[C@@]21C`: the results for the viability change, negative = cytotoxic in test [1], in [2] and in test [6] were 2.61% [at 19 µM], 10.6% [at 19 µM] and -4.48% [at 19 µM], respectively. The activity change, negative = cytotoxicity in test [3] was 6.46% [at 19 µM]. Also, the activity, negative = inhibition in test [4] is 2.05% [at 19 µM]. For the same compound, the activation in test [5] was -0.514% [at 19 µM].
As to `CCCCCCCCSCCO`, the Potency entry in [1], in test [2], in test [3], in test [4], in test [5] and in [6] was “inactive” throughout. The Potency result in [7] and in test [8] was “inactive” in each case.
For `Cc1nc2ccccc2s1`, the Potency entry in test [1], in test [2], in [3], in test [4], in test [5] and in test [6] was “inactive” each time. For the same compound, the Potency result in test [8] was “inactive”. In [7], the Potency is 48.9 µM (active).
Consider `CCCCCCCC/C=C\CCCCCCCC(=O)OC(CO)CO`, for which the Potency result in test [1], in test [2], in test [4] and in [5] was “inactive” each time.
As to `CC1(C)C2=CCCC(C)(C)[C@]23CC[C@H]1C3`, the Potency result in [1], in [2], in test [4], in [5] and in test [6] was “inactive” in each case.
`CCOC(=O)c1ccccc1C`: the Potency entry in test [1], in test [2], in [4] and in [5] was “inactive” each time.
For `CC(=O)[C@H]1CC[C@H]2[C@@H]3C=CC4=CC(=O)CC[C@@]4(C)[C@@H]3CC[C@]12C`, the Potency entry in test [9], in [2], in [3] and in test [5] was “inactive” in each case.
As to `CC(C)=CC=O`, the Potency entry in test [9], in test [2] and in [3] was “inactive” in each case.
Turning to `CCCCC/C(=C\c1ccccc1)CO`, the Potency entry in test [9], in test [2], in test [3] and in test [4] was “inactive” each time.
Take `CO[C@@]12[C@H](COC(N)=O)C3=C(C(=O)C(C)=C(N)C3=O)N1C[C@@H]1N[C@@H]12`: the Potency entry in test [9], in [5] and in test [8] was “inactive” throughout. Moreover, the Potency in [2] is 9.44 µM (active); in test [3], 9.44 µM (active); in test [4], 0.75 µM (active); in [7] it was 23.7 µM (active).
Take `COC(=O)c1cc(Cl)ccc1NS(=O)(=O)C(F)(F)F`: the Potency result in [9], in test [2], in test [3], in [4], in test [5] and in [6] was “inactive” each time. For the same compound, the Potency result in [7] and in test [8] was “inactive” each time.
With `NC(=O)N(O)[C@@H]1C=C[C@H](Oc2cccc(Oc3ccc(F)cc3)c2)C1`, the Potency result in test [1], in test [3] and in test [7] was “inactive” each time. Also, the Potency in test [8] is 27.3 µM (active).
On to `Oc1ccc(Nc2ccccc2)cc1`, for which the Potency result in test [9], in test [2], in test [3], in test [4], in test [7] and in [8] was “inactive” each time.
`NC(=O)Nc1ccc(Cl)c(Cl)c1`: the Potency result in test [9], in [2], in test [3], in test [4], in test [5] and in [6] was “inactive” throughout. In addition, the Potency result in test [7] and in test [8] was “inactive” in each case.
With `O=C(OCCOCCO)c1ccccc1Nc1cccc(C(F)(F)F)c1`, the Potency result in test [9], in test [2], in [3], in test [4] and in [5] was “inactive” each time.
As to `CCCCC(=O)O[C@]1(C(=O)CO)CC[C@H]2[C@@H]3CCC4=CC(=O)CC[C@]4(C)[C@H]3[C@@H](O)C[C@@]21C`, the Potency result in test [9], in test [2], in [3], in [4], in test [5] and in [6] was “inactive” in each case. Moreover, the Potency entry in [7] and in [8] was “inactive” each time.
`O=C(N[C@@H](c1ccccc1)[C@@H]1CCCCN1)c1cccc(C(F)(F)F)c1Cl`: the Potency result in test [9], in test [5] and in test [8] was “inactive” each time. Moreover, the Potency in test [2] is 61.1 µM (active); in test [3], 61.1 µM (active); in test [4], 48.6 µM (active).
Consider `O=C(O)c1ccccc1NCCc1ccccc1`, for which the Potency result in test [1], in test [2], in [4], in test [6] and in test [7] was “inactive” in each case. Further, in test [5], the Potency was 26.6 µM (active).
For `O=C(CCCN1CCC(O)(c2ccc(Br)cc2)CC1)c1ccc(F)cc1`, the Potency result in test [9], in test [2], in [3], in [5] and in [6] was “inactive” in each case. Also, the Potency in test [4] was 33.5 µM (active).
As to `COCC(O)CO` (stereo not given), the Potency entry in [9], in [2], in [3], in test [4], in [5] and in test [6] was “inactive” each time.

Source of the values: PubChem BioAssay (Tox21).
